# A number with no mark means an inactive call. Results filed as inconclusive are left out. Calls of active or inactive are those of the source. Unless noted, calls come from the whole dose curve; as a rule, active = well fitted curve in either direction with a large enough effect (not every such curve was filed as active); inconclusive = small, poorly fitted or top-dose-only effect, or another doubt; inactive = flat fitted curve, though single readings scatter.
# Legend:
# [1] = target: Lysosomal acid glucosylceramidase (Homo sapiens) (UniProt P04062); assay: Glucocerebrosidase-p2 (AID 348; in the data active = potency below about 10 µM; note: potency is the fitted concentration of half-maximal effect); settings: purified GBA, blue fluorogenic substrate, 40 min
# Sequence of Lysosomal acid glucosylceramidase (Homo sapiens) (P04062 whole entry, looked up): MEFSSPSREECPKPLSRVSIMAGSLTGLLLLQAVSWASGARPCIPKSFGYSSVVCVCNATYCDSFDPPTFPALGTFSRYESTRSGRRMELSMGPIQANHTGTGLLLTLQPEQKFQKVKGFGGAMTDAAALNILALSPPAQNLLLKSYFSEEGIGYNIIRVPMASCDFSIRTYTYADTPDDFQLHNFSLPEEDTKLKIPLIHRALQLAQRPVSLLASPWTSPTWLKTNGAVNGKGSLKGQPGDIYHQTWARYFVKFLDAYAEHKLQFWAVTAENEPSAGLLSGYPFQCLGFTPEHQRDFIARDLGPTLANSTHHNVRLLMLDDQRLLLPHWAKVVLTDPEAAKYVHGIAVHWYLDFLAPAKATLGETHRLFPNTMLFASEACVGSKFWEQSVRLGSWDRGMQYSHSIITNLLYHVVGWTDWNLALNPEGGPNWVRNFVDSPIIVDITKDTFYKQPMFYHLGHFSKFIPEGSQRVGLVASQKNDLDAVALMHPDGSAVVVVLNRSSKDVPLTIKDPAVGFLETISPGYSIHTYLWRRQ
# How it was run: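 Normal human glucocerebrosidase (0.2 nM) with blue fluorogenic substrate (80 uM final) in citrate/phosphate pH 5.9 with 10mM sodium taurocholate, 0.01% tween-20; 40 min RT, NaOH/glycine stop; fluorescence Ex 365/Em 440; AC50 from a titration from 0.6 nM upwards.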
# [2] = AP1 Signaling Pathway (AID 357); settings: ME-180 AP-1-bla reporter, EGF-induced, beta-lactamase ratio, 5 h; at 7.69 µM (top of the series) unless noted; note: % is set by controls: 0 for no effect and ±100 for the full control effect
# How it was run: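 Titration-series screen for positive or negative modulators of EC50 EGF-induced signaling in ME-180 cells carrying an AP-1-driven beta-lactamase reporter. After 5 hours at 37 degrees Celsius, CCF4 460nm/530nm emission ratio gave %Activity; AC50 values derived.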
# [3] = target: Cytochrome P450 1A2 (Homo sapiens) (UniProt P05177); assay: p450-cyp1a2 (AID 410; calls by dose curve; note: potency is the fitted concentration of half-maximal effect;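 for activity change, negative = inhibition: -100% = full effect of reference inhibitor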); settings: recombinant CYP1A2, luciferin-ME demethylation, luminescence; series mostly up to 57 µM
# Sequence of Cytochrome P450 1A2 (Homo sapiens) (P05177 whole entry, looked up): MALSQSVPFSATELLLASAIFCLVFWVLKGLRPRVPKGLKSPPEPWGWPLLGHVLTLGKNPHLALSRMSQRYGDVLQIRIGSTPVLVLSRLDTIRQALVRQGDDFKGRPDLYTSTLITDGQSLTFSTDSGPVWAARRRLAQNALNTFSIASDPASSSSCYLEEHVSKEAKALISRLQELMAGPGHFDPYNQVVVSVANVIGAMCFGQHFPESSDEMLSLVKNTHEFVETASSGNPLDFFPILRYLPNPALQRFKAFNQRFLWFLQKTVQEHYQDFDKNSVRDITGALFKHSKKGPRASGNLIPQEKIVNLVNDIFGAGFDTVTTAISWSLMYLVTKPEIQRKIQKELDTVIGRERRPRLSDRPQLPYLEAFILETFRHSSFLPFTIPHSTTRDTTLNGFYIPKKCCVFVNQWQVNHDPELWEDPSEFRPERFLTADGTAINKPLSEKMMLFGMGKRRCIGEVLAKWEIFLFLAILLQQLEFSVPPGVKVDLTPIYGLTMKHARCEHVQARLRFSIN
# How it was run: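 Read-out is luminescence from luciferin produced by CYP1A2 demethylation of Luciferin-ME (100uM, at Km). Detection reagent stopped the 60 min NADPH-dependent reaction; signals were normalized to 57 uM furafylline.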
# [4] = NFAT Signaling Pathway (AID 444); settings: Jurkat NFAT-bla M1, carbachol, beta-lactamase ratio, 5 h; at 7.69 µM (top of the series) unless noted;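 note: carbachol stimulus at about its EC50 of 1 µM final; % is set by controls: 0 for no effect and ±100 for the full control effect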
# How it was run: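 Read-out: CCF4 FRET ratio (460 nm/530 nm) after 1 h RT dye loading, used for %activity and AC50 from titration series. Cells: Jurkat NFAT-β-lactamase/M1 line, treated with compound plus 1 uM carbachol for 5 h, 37 °C.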
# [5] = Stat Signaling Pathway (AID 446); settings: ME-180 (cervical carcinoma) SIE beta-lactamase reporter, IL-6 stimulated, 5 h; at 7.69 µM (top of the series) unless noted;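 note: ME-180 cervical cancer cells given 40 pM IL-6 alongside compound; SIE-controlled beta-lactamase reporter measured as 460/530 nm FRET emission ratio; % is set by controls: 0 for no effect and ±100 for the full control effect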
# How it was run: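 Compound effects on IL-6-induced STAT reporter activity were measured in ME-180 cells. After overnight culture, cells were co-treated with 40 pM IL-6 for 5 hrs before beta-lactamase substrate loading at room temperature.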
# [6] = target: Glucocorticoid receptor (Homo sapiens) (UniProt P04150); assay: GR-EFC Redistribution (AID 451; calls by dose curve; note: potency is the fitted concentration of half-maximal effect); settings: CHO-K1 GR-EFC translocation, beta-gal luminescence, 2 h
# Sequence of Glucocorticoid receptor (Homo sapiens) (P04150 whole entry, looked up, the tested form may be a part): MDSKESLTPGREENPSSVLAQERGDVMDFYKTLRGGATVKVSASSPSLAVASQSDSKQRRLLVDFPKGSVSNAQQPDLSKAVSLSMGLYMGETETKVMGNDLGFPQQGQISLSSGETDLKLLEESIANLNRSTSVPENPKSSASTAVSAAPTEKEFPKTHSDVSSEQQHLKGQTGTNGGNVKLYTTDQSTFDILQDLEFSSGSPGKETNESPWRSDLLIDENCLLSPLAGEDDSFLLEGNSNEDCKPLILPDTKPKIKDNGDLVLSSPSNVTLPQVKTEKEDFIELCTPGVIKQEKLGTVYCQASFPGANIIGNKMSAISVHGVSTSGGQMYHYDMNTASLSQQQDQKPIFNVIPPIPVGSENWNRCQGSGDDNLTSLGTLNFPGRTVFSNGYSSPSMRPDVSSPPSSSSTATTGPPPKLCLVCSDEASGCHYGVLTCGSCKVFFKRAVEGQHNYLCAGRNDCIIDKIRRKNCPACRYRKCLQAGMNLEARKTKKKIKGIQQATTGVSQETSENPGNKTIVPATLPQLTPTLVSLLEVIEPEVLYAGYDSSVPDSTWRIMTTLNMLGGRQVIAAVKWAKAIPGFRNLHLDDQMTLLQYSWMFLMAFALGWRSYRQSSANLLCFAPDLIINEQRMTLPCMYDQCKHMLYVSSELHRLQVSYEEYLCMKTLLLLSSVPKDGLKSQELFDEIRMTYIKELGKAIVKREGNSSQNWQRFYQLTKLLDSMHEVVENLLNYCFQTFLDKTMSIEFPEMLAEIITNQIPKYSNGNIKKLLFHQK
# How it was run: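 Translocation of GR-ED fusion to nuclear EA restores b-gal, read by luminescence after 1 h room-temperature detection. Engineered CHO-K1 biosensor cells, 1,000/well, exposed 2 h at 37 C to titrations up to 46 uM final.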
# [7] = target: 3',5'-cyclic-AMP phosphodiesterase 4B (Homo sapiens) (UniProt Q07343); assay: qHTS Assay for Inhibitors of PDE-IV (AID 607; active = well fitted activation curve with a large enough effect in the main read-out, with a control signal flat, not every such curve was filed as active; note: % of control where 0% means no effect); settings: HEK293 ACTOne CNG channel cells, membrane potential fluorescence; series mostly up to 22.9 µM
# Sequence of 3',5'-cyclic-AMP phosphodiesterase 4B (Homo sapiens) (Q07343 whole entry, looked up): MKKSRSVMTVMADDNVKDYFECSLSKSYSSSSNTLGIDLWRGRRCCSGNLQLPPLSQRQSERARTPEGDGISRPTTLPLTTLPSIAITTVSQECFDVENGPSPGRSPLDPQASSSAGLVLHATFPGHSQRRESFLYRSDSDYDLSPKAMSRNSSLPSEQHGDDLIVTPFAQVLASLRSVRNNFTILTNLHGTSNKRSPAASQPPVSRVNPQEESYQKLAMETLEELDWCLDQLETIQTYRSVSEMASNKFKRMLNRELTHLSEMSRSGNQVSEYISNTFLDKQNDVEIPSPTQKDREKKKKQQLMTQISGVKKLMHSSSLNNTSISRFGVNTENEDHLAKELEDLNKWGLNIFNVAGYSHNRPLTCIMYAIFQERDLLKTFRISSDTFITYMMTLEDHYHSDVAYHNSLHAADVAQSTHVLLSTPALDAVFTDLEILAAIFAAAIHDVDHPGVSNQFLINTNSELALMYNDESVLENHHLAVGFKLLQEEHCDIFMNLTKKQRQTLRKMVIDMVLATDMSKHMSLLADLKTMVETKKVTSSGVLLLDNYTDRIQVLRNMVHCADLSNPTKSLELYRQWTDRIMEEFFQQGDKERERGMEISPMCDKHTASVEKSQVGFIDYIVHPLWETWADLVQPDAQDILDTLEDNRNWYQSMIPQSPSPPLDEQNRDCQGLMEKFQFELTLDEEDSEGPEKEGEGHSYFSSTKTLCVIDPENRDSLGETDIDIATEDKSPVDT
# How it was run: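 ACTOne HEK293 cells carry a modified cAMP-gated CNG channel and express endogenous PDE4; plated 1000 cells/well, compounds up to 22.9 uM final. Membrane-potential dye fluorescence (ex 535/em 590) was read; parental cells received 10 uM forskolin + 100 uM RO 20-1724.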
# [8] = Primary qHTS for small molecule stabilizers of the endoplasmic reticulum resident proteome: Secreted ER Calcium Modulated Protein (SERCaMP) assay (AID 1508630; active = well fitted curve in the direction sought with a large enough effect; an effect the other way counts as inactive or inconclusive; note: % is set by controls: 0 for no effect and ±100 for the full control effect); settings: SH-SY5Y GLuc-SERCaMP (Gaussia luciferase released on ER calcium loss) secretion, thapsigargin, luminescence; series mostly up to 38.4 µM
# How it was run: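 The SH-SY5Y reporter protocol was run at 3 concentrations up to 38.3 uM (primary) or 11 concentrations (follow-up): 16 h compound, 100 nM thapsigargin for 4 h, then extracellular luciferase luminescence.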
# [9] = target: Mitogen-activated protein kinase 10 (Mus musculus) (UniProt Q61831); assay: JNK3 AlphaScreen Assay (AID 530); settings: JNK3 lysate, c-Jun phosphorylation; series mostly up to 57.1 µM
# How it was run: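 Kinase buffer: 20 mM Tris-HCl pH 7.6, 10 mM MgCl2, 1 mM DTT, 0.1 mM Na3VO4, 0.01% Tween-20; ATP 10 uM. Substrate biotin-GST-cJun(1-79), enzyme from activated HepG2 lysates. Detection by Ser73 phospho-antibody AlphaScreen.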
# [10] = target: Cytochrome P450 3A4 (Homo sapiens) (UniProt P08684); assay: qHTS Assay for Inhibitors and Substrates of Cytochrome P450 3A4 (AID 884; active = well fitted curve in the direction sought with a large enough effect; an effect the other way counts as inactive or inconclusive; note: potency is the fitted concentration of half-maximal effect; nearly all actives have a fitted effect of over 50% in size); settings: recombinant CYP3A4, Luciferin-PPXE luminescence; series mostly up to 57.1 µM
# Sequence of Cytochrome P450 3A4 (Homo sapiens) (P08684 whole entry, looked up): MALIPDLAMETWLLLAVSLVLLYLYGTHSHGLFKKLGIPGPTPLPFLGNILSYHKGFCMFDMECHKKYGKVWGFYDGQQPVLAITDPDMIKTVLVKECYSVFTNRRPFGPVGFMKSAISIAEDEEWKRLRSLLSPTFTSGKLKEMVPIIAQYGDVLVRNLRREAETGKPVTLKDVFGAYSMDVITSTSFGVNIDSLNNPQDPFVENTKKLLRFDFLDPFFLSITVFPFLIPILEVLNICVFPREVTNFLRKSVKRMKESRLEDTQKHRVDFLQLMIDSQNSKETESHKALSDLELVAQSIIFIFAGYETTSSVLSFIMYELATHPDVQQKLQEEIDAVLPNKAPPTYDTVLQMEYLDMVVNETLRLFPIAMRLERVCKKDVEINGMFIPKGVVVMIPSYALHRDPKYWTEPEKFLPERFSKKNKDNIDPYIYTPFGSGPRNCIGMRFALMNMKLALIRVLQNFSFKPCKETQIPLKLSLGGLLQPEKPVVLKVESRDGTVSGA
# How it was run: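 Luminescent readout of luciferin produced by CYP3A4 (20 nM) dealkylation of Luciferin-PPXE, 25 uM (its KM). NADPH-driven reaction ran 60 min at RT after 10 min compound preincubation; data scaled to 57 uM ketoconazole as 100% inhibition.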
# [11] = target: Cytochrome P450 3A4 (Homo sapiens) (UniProt P08684); assay: qHTS Assay for Activators of Cytochrome P450 3A4 (AID 885; active = well fitted curve in the direction sought with a large enough effect; an effect the other way counts as inactive or inconclusive; note: nearly all actives have a fitted effect of over 65% in size); settings: recombinant CYP3A4, Luciferin-PPXE luminescence, 60 min; series mostly up to 57.1 µM
# How it was run: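 CYP3A4 activity: Luciferin-PPXE O-dealkylation, 25uM substrate, 200mM KPO4, RT throughout. Read-out is luciferase luminescence; higher values reflect activation.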
# [12] = target: Glucocorticoid receptor (Homo sapiens) (UniProt P04150); assay: GR-GFP Redistribution (AID 450;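 active = compounds whose dose series gives a full or clear partial fitted curve of increased nuclear translocation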; note: potency is the fitted concentration of half-maximal effect); settings: U2OS GR-GFP nuclear translocation, laser cytometry, 2 h
# [13] = Confirmation and Secondary Assay for Modulators of Hemoglobin Beta Chain Splicing at IVS2 654 locus (AID 910; active = well fitted curve in the direction sought with a large enough effect; an effect the other way counts as inactive or inconclusive;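 note: HeLa cells stably carrying EGFP split by mutant beta-globin IVS2-654 intron; per-well total GFP intensity by laser scanning cytometry after 2-day treatment; % of control where 0% means no effect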); settings: HeLa EGFP-654 splicing reporter, GFP fluorescence, 48 h; series mostly up to 38.3 µM
# How it was run: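 Readout: per-well total peak green fluorescence (488 nm ex, 500–520 nm em) from objects 5–250 µm, reflecting correct splicing of an EGFP-654 reporter. Compounds were applied for 2 days at 37 °C to overnight-plated HeLa EGFP-654 cells; controls were DMSO and 500 nM IVS2-654 PNA.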
# [14] = Confirmation and Secondary Assay for Modulators of Hemoglobin Beta Chain Splicing at IVS2 705 locus (AID 930; active = well fitted curve in the direction sought with a large enough effect; an effect the other way counts as inactive or inconclusive;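 note: HeLa cells stably expressing the EGFP-705 splicing reporter; GFP fluorescence per well restored by corrected splicing of the IVS2-705 intron in EGFP; % of control where 0% means no effect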); settings: HeLa EGFP-705 splicing reporter, GFP fluorescence, 48 h; series mostly up to 38.3 µM
# How it was run: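 Splice-correction reporter: EGFP cDNA split by beta-globin intron 2 bearing the 705 mutation, stably in HeLa. Compound incubation 2 days, 37C; fluorescent objects 5-250 µm summed per well.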
# [15] = target: Ubiquitin carboxyl-terminal hydrolase 1 (Homo sapiens) (UniProt O94782); assay: Inhibitors of USP1/UAF1: Pilot qHTS (AID 504865; active = well fitted curve in the direction sought with a large enough effect; an effect the other way counts as inactive or inconclusive;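 note: rhodamine fluorescence freed from ubiquitin-rhodamine substrate followed over time; top concentration of the series differs between compounds; % is set by controls: 0 for no effect and ±100 for the full control effect; nearly all actives have a fitted effect of over 35% in size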); settings: purified USP1/UAF1, Ub-rhodamine cleavage fluorescence; series mostly up to 54.9 µM
# Sequence of Ubiquitin carboxyl-terminal hydrolase 1 (Homo sapiens) (O94782 whole entry, looked up): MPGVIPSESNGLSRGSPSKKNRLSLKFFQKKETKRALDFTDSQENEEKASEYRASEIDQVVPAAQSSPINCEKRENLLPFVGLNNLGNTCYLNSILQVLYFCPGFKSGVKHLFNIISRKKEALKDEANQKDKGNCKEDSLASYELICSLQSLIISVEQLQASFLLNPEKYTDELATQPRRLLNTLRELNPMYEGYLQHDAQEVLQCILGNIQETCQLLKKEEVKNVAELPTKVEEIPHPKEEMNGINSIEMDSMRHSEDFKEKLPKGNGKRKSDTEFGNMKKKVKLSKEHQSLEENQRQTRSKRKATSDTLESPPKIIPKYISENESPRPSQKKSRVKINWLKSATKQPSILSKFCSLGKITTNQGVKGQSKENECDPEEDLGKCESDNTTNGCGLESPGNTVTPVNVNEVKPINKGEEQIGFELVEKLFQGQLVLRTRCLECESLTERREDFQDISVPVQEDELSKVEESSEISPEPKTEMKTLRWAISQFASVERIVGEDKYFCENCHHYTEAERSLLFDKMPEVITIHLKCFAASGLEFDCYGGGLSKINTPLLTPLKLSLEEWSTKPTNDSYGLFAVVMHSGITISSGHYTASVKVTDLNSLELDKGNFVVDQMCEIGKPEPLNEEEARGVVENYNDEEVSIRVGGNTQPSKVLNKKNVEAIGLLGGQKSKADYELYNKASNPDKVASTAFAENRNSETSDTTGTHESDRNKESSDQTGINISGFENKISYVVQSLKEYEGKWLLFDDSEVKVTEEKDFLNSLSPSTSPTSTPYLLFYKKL
# How it was run: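 Deubiquitinase activity followed as kinetic rhodamine fluorescence release from 150 nM Ub-Rho. 1 nM USP1/UAF1 with compound, after 15 min room-temperature preincubation, in HEPES pH 7.8 buffer containing TCEP, EDTA, BSA and Tween-20.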
SMILES,Potency [1] [µM],"activity change, negative = inhibition [2] [%]",Potency [3],"activity change, negative = inhibition [4] [%]","activity, negative = inhibition [5] [%]",Potency [6] [µM],Potency [7],outcome [8],Potency [9],Potency [10],Potency [11],Potency [12] [µM],Potency [13],outcome [14],Potency [15]
O=C(c1cnccn1)N1CCC2(CC1)CN(c1ccccc1)C2,> 11.4,-9.4,inactive,14,-6.18,> 46,inactive,inactive,,,,,,,
O=S(=O)(c1ccccc1)N1CCC2(CCN(Cc3ccncc3)CC2)CC1,> 11.4,-0.758,inactive,,7.32,> 46,inactive,inactive,inactive,3.98 µM (active),inactive,,,,
Cc1cnc(CNc2nc(-c3ccc(C(=O)N(C)C)cc3)nc3ccccc23)cn1,> 11.4,-29.1,25.1 µM (active),,-7.91,> 46,inactive,inactive,inactive,,inactive,> 46,inactive,inactive,inactive
CCNc1ncc2nc(-c3ccc(OC)cc3)c(=O)n(-c3ccc(OC)cc3)c2n1,> 11.4,-16,inactive,-5.13,,> 46,,inactive,inactive,,inactive,> 9.22,,,
Cc1nc2cnc(Oc3cccc(Cl)c3)nc2n(CCc2ccccc2)c1=O,> 11.4,2.12,12.6 µM (active),,18.7,> 46,,inactive,inactive,,,> 9.22,,,

# — PubChem BioAssay (NCATS)
